Laboratory results reported in the supplement of paper PMC4466140.

B1: unnamed (peptide)
chain: VNIPSPSSSPPPIPK
B2: unnamed (peptide)
chain: AVPPPPPPPPLPESL

target: AgAbp1; experiment: SPOT peptide array binding signal intensity (averaged, normalized) (arbitrary units (background-subtracted, floor 0; scale differs between SH3 domains)); higher = stronger binding of the SH3 domain to the peptide
Summary of the method: (§1)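 The binding signal is the normalized, background-subtracted spot intensity averaged over replicates; its arbitrary units differ between domains. It was obtained by incubating 10 μg/ml GST-fused SH3 domains from four yeast species overnight at 4°C in TBS-based blocking buffer on cellulose membranes with synthetic 15-mer peptides, cysteines replaced by serines, then detecting with anti-GST antibody, HRP anti-mouse secondary and luminol.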

Row | Binder | SPOT peptide array binding signal intensity
1 | B1 | 8
2 | B2 | 8.5

target: AgBbc1; experiment: as above
Summary of the method: as §1

Row | Binder | SPOT peptide array binding signal intensity
3 | B1 | ≤ 0
4 | B2 | 0.5

target: AgBem1-D1; experiment: as above
Summary of the method: as §1

Row | Binder | SPOT peptide array binding signal intensity
5 | B1 | 28
6 | B2 | ≤ 0

target: AgBzz1-D1; experiment: as above
Summary of the method: as §1

Row | Binder | SPOT peptide array binding signal intensity
7 | B1 | ≤ 0
8 | B2 | 1

target: AgBzz1-D2; experiment: as above
Summary of the method: as §1

Row | Binder | SPOT peptide array binding signal intensity
9 | B1 | 5
10 | B2 | 5.5

target: AgCyk3; experiment: as above
Summary of the method: as §1

Row | Binder | SPOT peptide array binding signal intensity
11 | B1 | 0.5
12 | B2 | ≤ 0

target: AgFus1; experiment: as above
Summary of the method: as §1

Row | Binder | SPOT peptide array binding signal intensity
13 | B1 | 0.5
14 | B2 | 2

target: AgHof1; experiment: as above
Summary of the method: as §1

Row | Binder | SPOT peptide array binding signal intensity
15 | B1 | ≤ 0
16 | B2 | 182

target: AgHse1; experiment: as above
Summary of the method: as §1

Row | Binder | SPOT peptide array binding signal intensity
17 | B1 | 20.5
18 | B2 | 26

target: AgLsb1; experiment: as above
Summary of the method: as §1

Row | Binder | SPOT peptide array binding signal intensity
19 | B1 | ≤ 0
20 | B2 | 0.5

target: AgLsb4; experiment: as above
Summary of the method: as §1

Row | Binder | SPOT peptide array binding signal intensity
21 | B1 | ≤ 0
22 | B2 | 3

target: AgMyo5; experiment: as above
Summary of the method: as §1

Row | Binder | SPOT peptide array binding signal intensity
23 | B1 | 2570
24 | B2 | 188

target: AgNbp2; experiment: as above
Summary of the method: as §1

Row | Binder | SPOT peptide array binding signal intensity
25 | B1 | ≤ 0
26 | B2 | 18

target: AgRvs167; experiment: as above
Summary of the method: as §1

Row | Binder | SPOT peptide array binding signal intensity
27 | B1 | 0.5
28 | B2 | 0.667

target: AgSho1; experiment: as above
Summary of the method: as §1

Row | Binder | SPOT peptide array binding signal intensity
29 | B1 | ≤ 0
30 | B2 | 1

target: AgSla1-D1-D2; experiment: as above
Summary of the method: as §1

Row | Binder | SPOT peptide array binding signal intensity
31 | B1 | 8
32 | B2 | ≤ 0

target: AgSla1-D3; experiment: as above
Summary of the method: as §1

Row | Binder | SPOT peptide array binding signal intensity
33 | B1 | ≤ 0
34 | B2 | 2

target: CaAbp1-D1; experiment: as above
Summary of the method: as §1

Row | Binder | SPOT peptide array binding signal intensity
35 | B1 | 5
36 | B2 | 1

target: CaAbp1-D2; experiment: as above
Summary of the method: as §1

Row | Binder | SPOT peptide array binding signal intensity
37 | B1 | 9
38 | B2 | 1

target: CaBbc1; experiment: as above
Summary of the method: as §1

Row | Binder | SPOT peptide array binding signal intensity
39 | B1 | ≤ 0
40 | B2 | ≤ 0

target: CaBem1-D1; experiment: as above
Summary of the method: as §1

Row | Binder | SPOT peptide array binding signal intensity
41 | B1 | 10
42 | B2 | 1

target: CaBzz1-D1; experiment: as above
Summary of the method: as §1

Row | Binder | SPOT peptide array binding signal intensity
43 | B1 | 34
44 | B2 | 951

target: CaBzz1-D2; experiment: as above
Summary of the method: as §1

Row | Binder | SPOT peptide array binding signal intensity
45 | B1 | 4.75
46 | B2 | 158

target: CaCyk3; experiment: as above
Summary of the method: as §1

Row | Binder | SPOT peptide array binding signal intensity
47 | B1 | ≤ 0
48 | B2 | ≤ 0

target: CaFus1; experiment: as above
Summary of the method: as §1

Row | Binder | SPOT peptide array binding signal intensity
49 | B1 | 47.5
50 | B2 | 2

target: CaHof1; experiment: as above
Summary of the method: as §1

Row | Binder | SPOT peptide array binding signal intensity
51 | B1 | 0.5
52 | B2 | 0.5

target: CaHse1; experiment: as above
Summary of the method: as §1

Row | Binder | SPOT peptide array binding signal intensity
53 | B1 | ≤ 0
54 | B2 | 4.75

target: CaLsb1; experiment: as above
Summary of the method: as §1

Row | Binder | SPOT peptide array binding signal intensity
55 | B1 | ≤ 0
56 | B2 | 0.5

target: CaLsb4; experiment: as above
Summary of the method: as §1

Row | Binder | SPOT peptide array binding signal intensity
57 | B1 | ≤ 0
58 | B2 | ≤ 0

target: CaMyo5; experiment: as above
Summary of the method: as §1

Row | Binder | SPOT peptide array binding signal intensity
59 | B1 | 1400
60 | B2 | 29

target: CaNbp2; experiment: as above
Summary of the method: as §1

Row | Binder | SPOT peptide array binding signal intensity
61 | B1 | 19.5
62 | B2 | 23.5

target: CaRvs167; experiment: as above
Summary of the method: as §1

Row | Binder | SPOT peptide array binding signal intensity
63 | B1 | ≤ 0
64 | B2 | 3.67

target: CaRvs167-3; experiment: as above
Summary of the method: as §1

Row | Binder | SPOT peptide array binding signal intensity
65 | B1 | 2.25
66 | B2 | 1.5

target: CaSho1; experiment: as above
Summary of the method: as §1

Row | Binder | SPOT peptide array binding signal intensity
67 | B1 | 2
68 | B2 | 4.5

target: CaSla1-D1-D2; experiment: as above
Summary of the method: as §1

Row | Binder | SPOT peptide array binding signal intensity
69 | B1 | ≤ 0
70 | B2 | ≤ 0

target: CaSla1-D3; experiment: as above
Summary of the method: as §1

Row | Binder | SPOT peptide array binding signal intensity
71 | B1 | 1.25
72 | B2 | ≤ 0

target: ScAbp1; experiment: as above
Summary of the method: as §1

Row | Binder | SPOT peptide array binding signal intensity
73 | B1 | ≤ 0
74 | B2 | ≤ 0

target: ScBbc1; experiment: as above
Summary of the method: as §1

Row | Binder | SPOT peptide array binding signal intensity
75 | B1 | 1
76 | B2 | ≤ 0

target: ScBem1-D1; experiment: as above
Summary of the method: as §1

Row | Binder | SPOT peptide array binding signal intensity
77 | B1 | ≤ 0
78 | B2 | ≤ 0

target: ScBzz1-D1; experiment: as above
Summary of the method: as §1

Row | Binder | SPOT peptide array binding signal intensity
79 | B1 | ≤ 0
80 | B2 | 13

target: ScBzz1-D2; experiment: as above
Summary of the method: as §1

Row | Binder | SPOT peptide array binding signal intensity
81 | B1 | 6
82 | B2 | ≤ 0

target: ScCyk3; experiment: as above
Summary of the method: as §1

Row | Binder | SPOT peptide array binding signal intensity
83 | B1 | ≤ 0
84 | B2 | 1

target: ScFus1; experiment: as above
Summary of the method: as §1

Row | Binder | SPOT peptide array binding signal intensity
85 | B1 | ≤ 0
86 | B2 | ≤ 0

target: ScHof1; experiment: as above
Summary of the method: as §1

Row | Binder | SPOT peptide array binding signal intensity
87 | B1 | ≤ 0
88 | B2 | 13.5

target: ScHse1; experiment: as above
Summary of the method: as §1

Row | Binder | SPOT peptide array binding signal intensity
89 | B1 | 35
90 | B2 | 34

target: ScLsb1; experiment: as above
Summary of the method: as §1

Row | Binder | SPOT peptide array binding signal intensity
91 | B1 | ≤ 0
92 | B2 | ≤ 0

target: ScLsb2; experiment: as above
Summary of the method: as §1

Row | Binder | SPOT peptide array binding signal intensity
93 | B1 | ≤ 0
94 | B2 | ≤ 0

target: ScLsb3; experiment: as above
Summary of the method: as §1

Row | Binder | SPOT peptide array binding signal intensity
95 | B1 | ≤ 0
96 | B2 | ≤ 0

target: ScLsb4; experiment: as above
Summary of the method: as §1

Row | Binder | SPOT peptide array binding signal intensity
97 | B1 | ≤ 0
98 | B2 | ≤ 0

target: ScMyo3; experiment: as above
Summary of the method: as §1

Row | Binder | SPOT peptide array binding signal intensity
99 | B1 | 3090
100 | B2 | 1190

target: ScMyo5; experiment: as above
Summary of the method: as §1

Row | Binder | SPOT peptide array binding signal intensity
101 | B1 | 2780
102 | B2 | 712

target: ScNbp2; experiment: as above
Summary of the method: as §1

Row | Binder | SPOT peptide array binding signal intensity
103 | B1 | 6
104 | B2 | 22

target: ScPex13; experiment: as above
Summary of the method: as §1

Row | Binder | SPOT peptide array binding signal intensity
105 | B1 | ≤ 0
106 | B2 | 538

target: ScRvs167; experiment: as above
Summary of the method: as §1

Row | Binder | SPOT peptide array binding signal intensity
107 | B1 | ≤ 0
108 | B2 | 2.33

target: ScSho1; experiment: as above
Summary of the method: as §1

Row | Binder | SPOT peptide array binding signal intensity
109 | B1 | 1.5
110 | B2 | ≤ 0

target: ScSla1-D1-D2; experiment: as above
Summary of the method: as §1

Row | Binder | SPOT peptide array binding signal intensity
111 | B1 | 2.5
112 | B2 | ≤ 0

target: ScSla1-D3; experiment: as above
Summary of the method: as §1

Row | Binder | SPOT peptide array binding signal intensity
113 | B1 | ≤ 0
114 | B2 | 1.25

target: SpAbp1-D1; experiment: as above
Summary of the method: as §1

Row | Binder | SPOT peptide array binding signal intensity
115 | B1 | 1
116 | B2 | 6

target: SpBbc1; experiment: as above
Summary of the method: as §1

Row | Binder | SPOT peptide array binding signal intensity
117 | B1 | ≤ 0
118 | B2 | 3

target: SpBzz1-D1; experiment: as above
Summary of the method: as §1

Row | Binder | SPOT peptide array binding signal intensity
119 | B1 | 80.5
120 | B2 | 3120

target: SpBzz1-D2; experiment: as above
Summary of the method: as §1

Row | Binder | SPOT peptide array binding signal intensity
121 | B2 | 4.25

target: SpCyk3; experiment: as above
Summary of the method: as §1

Row | Binder | SPOT peptide array binding signal intensity
122 | B2 | ≤ 0

target: SpHof1; experiment: as above
Summary of the method: as §1

Row | Binder | SPOT peptide array binding signal intensity
123 | B2 | ≤ 0

target: SpHof1-2; experiment: as above
Summary of the method: as §1

Row | Binder | SPOT peptide array binding signal intensity
124 | B2 | ≤ 0

target: SpHof1-3; experiment: as above
Summary of the method: as §1

Row | Binder | SPOT peptide array binding signal intensity
125 | B2 | ≤ 0

target: SpHse1; experiment: as above
Summary of the method: as §1

Row | Binder | SPOT peptide array binding signal intensity
126 | B2 | 10.5

target: SpLsb1; experiment: as above
Summary of the method: as §1

Row | Binder | SPOT peptide array binding signal intensity
127 | B2 | 4.75

target: SpLsb4; experiment: as above
Summary of the method: as §1

Row | Binder | SPOT peptide array binding signal intensity
128 | B2 | 27

target: SpMyo1; experiment: as above
Summary of the method: as §1

Row | Binder | SPOT peptide array binding signal intensity
129 | B2 | 980

target: SpNbp2; experiment: as above
Summary of the method: as §1

Row | Binder | SPOT peptide array binding signal intensity
130 | B2 | 16

target: SpPex13; experiment: as above
Summary of the method: as §1

Row | Binder | SPOT peptide array binding signal intensity
131 | B2 | ≤ 0

target: SpRvs167; experiment: as above
Summary of the method: as §1

Row | Binder | SPOT peptide array binding signal intensity
132 | B2 | 64.7

target: SpSla1-D1-D2; experiment: as above
Summary of the method: as §1

Row | Binder | SPOT peptide array binding signal intensity
133 | B2 | 1

target: SpSla1-D3; experiment: as above
Summary of the method: as §1

Row | Binder | SPOT peptide array binding signal intensity
134 | B2 | ≤ 0
